Inconclusive results are not listed. Calls of active or inactive are those of the source. Unless noted, the call rests on the fitted dose curve; in most records, active means well fitted curve in the direction sought with a large enough effect in the repeat runs; inconclusive means weak or mixed curves; inactive means no such curve, though single readings can be large; an effect the other way counts as inactive or inconclusive.
How the values were obtained:
[1] = qHTS assay to identify small molecule agonists of the peroxisome proliferator-activated receptor delta (PPARd) signaling pathway - cell viability counter screen (AID 743211); further: nearly all actives have a fitted effect of over 55% in size
Method in brief: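 In the same wells used for beta-lactamase reporter measurement, cytotoxicity is scored by CellTiter-Glo. HEK293H PPARd-bla cells receive compound for 17 h at 37C following a 5 h settling period.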

[2] = target: Peroxisome proliferator-activated receptor delta (Homo sapiens) (UniProt Q03181); experiment: qHTS assay to identify small molecule agonists of the peroxisome proliferator-activated receptor delta (PPARd) signaling pathway (AID 743212; calls by dose curve;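 further: HEK293H cells with PPARd UAS beta-lactamase reporter GeneBLAzer system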)
Method in brief: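 Beta-lactamase reporter read by fluorescence (LiveBLAzer B/G FRET, 2 h, room temperature). Test agents, in DMSO, incubated at 37 C with PPARd-bla HEK293H cells.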

[3] = qHTS assay to identify small molecule antagonists of the peroxisome proliferator-activated receptor delta (PPARd) signaling pathway - cell viability counter screen (AID 743213); further: nearly all actives have a fitted effect of over 50% in size
Method in brief: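 Agonist-stimulated (L165041, 300 nM final) HEK293H PPARd UAS-bla cells are exposed to compounds for 17 h at 37 C, and ATP-based luminescence (CellTiter-Glo) from the same wells reports cytotoxicity.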

[4] = target: Peroxisome proliferator-activated receptor delta (Homo sapiens) (UniProt Q03181); experiment: qHTS assay to identify small molecule antagonists of the peroxisome proliferator-activated receptor delta (PPARd) signaling pathway (AID 743215; active means well fitted inhibition curve with a large enough effect in the signal ratio in the repeat runs, not every such curve was filed as active; the % refers to the signal ratio; further: series mostly up to about 62 µM)
Method in brief: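 Agonist L165041 (300 nM final) added with compound to PPARd-bla HEK293H UAS-bla reporter cells; 17 h incubation at 37 C. Read-out: LiveBLAzer FRET substrate, 2 h at room temperature, fluorescence intensity.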

[5] = target: Bile acid receptor (Homo sapiens) (UniProt Q96RI1); experiment: qHTS assay to identify small molecule antagonists of the farnesoid-X-receptor (FXR) signaling pathway (AID 743217; active means well fitted inhibition curve with a large enough effect in the signal ratio in the repeat runs, not every such curve was filed as active; the % refers to the signal ratio; further: potency means the concentration at half of the fitted maximal effect)
Method in brief: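 Antagonist mode: chenodeoxycholic acid at 50 uM final stimulates a UAS-driven beta-lactamase reporter in HEK 293T FXR-bla cells during 16 h, 37C compound exposure. Read-out is FRET substrate fluorescence after 2 h at room temperature.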

[6] = qHTS assay to identify small molecule agonists of the farnesoid-X-receptor (FXR) signaling pathway - cell viability counter screen (AID 743218); further: nearly all actives have a fitted effect of over 45% in size
Method in brief: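 Viability counter screen in the same wells: CellTiter-Glo luminescence, 30 min room-temperature incubation, measured after the beta-lactamase read. Cells were GeneBLAzer FXR-UAS-bla HEK 293T, compound-treated 16 h at 37C.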

[7] = target: Bile acid receptor (Homo sapiens) (UniProt Q96RI1); experiment: qHTS assay to identify small molecule agonists of the farnesoid-X-receptor (FXR) signaling pathway (AID 743220; active means well fitted activation curve with a large enough effect in the signal ratio in the repeat runs, not every such curve was filed as active; the % refers to the signal ratio)
Method in brief: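 FXR-UAS-bla HEK 293T cells carrying a UAS-driven beta-lactamase reporter were plated for 5 h at 37C/5% CO2, then exposed to DMSO-dissolved Tox21 10K compounds for 16 h at 37C. A LiveBLAzer B/G FRET substrate was loaded for 2 h at room temperature before fluorescence reading.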

[8] = qHTS assay to identify small molecule antagonists of the farnesoid-X-receptor (FXR) signaling pathway - cell viability counter screen (AID 743221; active means well fitted cell-killing curve with a large enough effect in the repeat runs, not every such curve was filed as active; further: nearly all actives have a fitted effect of over 50% in size)
Method in brief: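 Here viability was scored by luminescence after CellTiter-Glo addition to wells already read for beta-lactamase. Prior treatment: compound plus CDCA (50 uM final), 16 h, 37 C, HEK 293T FXR-bla cells.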

[9] = target: Vitamin D3 receptor (Homo sapiens) (UniProt P11473); experiment: qHTS assay to identify small molecule agonists of the vitamin D receptor (VDR) signaling pathway (AID 743222; calls by dose curve)
Method in brief: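 Agonist mode, beta-lactamase reporter: fluorescence from LiveBLAzer B/G FRET substrate (2 h, room temperature) read after 16 h compound treatment at 37 C of VDR-bla cells, which were pre-incubated 4 h after seeding.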

[10] = target: Vitamin D3 receptor (Homo sapiens) (UniProt P11473); experiment: qHTS assay to identify small molecule antagonists of the vitamin D receptor (VDR) signaling pathway (AID 743223; active means well fitted inhibition curve with a large enough effect in the signal ratio in the repeat runs, not every such curve was filed as active; the % refers to the signal ratio)
Method in brief: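 Inhibition of agonist-driven VDR signalling is scored in VDR-bla cells: 3 nM final 1alpha,25-dihydroxyvitamin D3 plus compound, 16 h at 37C, then beta-lactamase detection by FRET substrate fluorescence after 2 h.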
On the % scale 0 is the no-effect control and ±100 the full control effect.

Sequence of Vitamin D3 receptor (Homo sapiens) (P11473 whole entry, looked up): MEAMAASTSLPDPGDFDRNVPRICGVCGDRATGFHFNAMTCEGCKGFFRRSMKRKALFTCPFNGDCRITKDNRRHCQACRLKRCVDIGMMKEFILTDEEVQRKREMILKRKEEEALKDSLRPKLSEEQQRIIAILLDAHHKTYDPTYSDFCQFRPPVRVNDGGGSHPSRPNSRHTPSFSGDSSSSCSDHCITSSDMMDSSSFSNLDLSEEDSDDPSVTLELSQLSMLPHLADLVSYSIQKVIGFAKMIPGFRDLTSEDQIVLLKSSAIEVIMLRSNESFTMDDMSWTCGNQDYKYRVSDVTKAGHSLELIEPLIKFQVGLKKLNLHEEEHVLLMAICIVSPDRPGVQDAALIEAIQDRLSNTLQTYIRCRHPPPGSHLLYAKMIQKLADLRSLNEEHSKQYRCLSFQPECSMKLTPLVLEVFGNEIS
Sequence of Peroxisome proliferator-activated receptor delta (Homo sapiens) (Q03181 whole entry, looked up): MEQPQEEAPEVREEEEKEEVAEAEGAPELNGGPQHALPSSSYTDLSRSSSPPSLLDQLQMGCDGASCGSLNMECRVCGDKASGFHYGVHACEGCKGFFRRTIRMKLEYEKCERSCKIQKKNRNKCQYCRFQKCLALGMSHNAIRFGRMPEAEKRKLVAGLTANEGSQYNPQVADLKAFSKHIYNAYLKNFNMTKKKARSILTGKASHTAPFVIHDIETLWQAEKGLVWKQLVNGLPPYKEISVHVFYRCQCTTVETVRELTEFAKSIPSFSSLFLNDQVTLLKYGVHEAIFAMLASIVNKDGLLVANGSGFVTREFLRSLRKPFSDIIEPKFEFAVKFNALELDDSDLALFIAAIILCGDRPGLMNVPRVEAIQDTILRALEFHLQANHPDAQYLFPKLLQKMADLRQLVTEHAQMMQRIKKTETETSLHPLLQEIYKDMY
Sequence of Bile acid receptor (Homo sapiens) (Q96RI1 whole entry, looked up): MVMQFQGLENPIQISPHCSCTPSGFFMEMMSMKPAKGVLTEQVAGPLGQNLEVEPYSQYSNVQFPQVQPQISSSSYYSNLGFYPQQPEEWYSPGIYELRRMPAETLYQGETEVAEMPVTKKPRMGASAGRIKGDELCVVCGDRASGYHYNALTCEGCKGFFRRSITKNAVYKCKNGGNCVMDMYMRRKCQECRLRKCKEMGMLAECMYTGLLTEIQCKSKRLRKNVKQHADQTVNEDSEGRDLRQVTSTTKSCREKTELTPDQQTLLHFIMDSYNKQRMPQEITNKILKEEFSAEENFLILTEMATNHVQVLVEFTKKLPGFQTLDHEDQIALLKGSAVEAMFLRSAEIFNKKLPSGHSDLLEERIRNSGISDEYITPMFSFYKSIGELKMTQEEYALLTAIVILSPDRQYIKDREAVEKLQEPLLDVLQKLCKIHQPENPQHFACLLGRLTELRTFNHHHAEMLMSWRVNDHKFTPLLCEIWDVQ

CC(=O)Nc1ccc(N)cc1
inactive: Potency [1] | Potency [2] | Potency [3] | Potency [4] | Potency [5] | Potency [6] | Potency [7] | Potency [8] | outcome [9]

O=C(Nc1ccccc1)Nc1ccccc1
inactive: Potency [1] | Potency [2] | Potency [3] | Potency [4]

CC(C)(C)C(=O)O
inactive: Potency [1] | Potency [2] | Potency [3] | Potency [4] | Potency [5] | Potency [6] | Potency [7] | Potency [8] | outcome [10]

CC(C)OCC1CO1 (stereo unspecified)
inactive: Potency [1] | Potency [2] | Potency [3] | Potency [4] | Potency [5] | Potency [6] | Potency [7] | outcome [10]

C=CCCCCCCCCCCCCCCCC
inactive: activity change, negative = cytotoxicity [1] -1.2% [at 5.95 µM] | activation [2] -3.43% [at 5.95 µM] | viability change, negative = cytotoxic [3] 13.3% [at 6.26 µM] | ratio activity, negative = inhibition [4] -0.434% [at 6.26 µM] | activity change, negative = inhibition [5] -5.71% [at 5.95 µM] | viability change, negative = cytotoxic [6] 4.85% [at 5.95 µM] | activation [7] -1.74% [at 5.95 µM] | activity change, negative = cytotoxicity [8] -0.119% [at 5.95 µM] | activation [9] -0.178% [at 6.01 µM] | activity change, negative = inhibition [10] 7.35% [at 6.95 µM]

CC(C)(C)C(=O)C(Oc1ccc(Cl)cc1)n1ccnc1 (stereo unspecified)
inactive: Potency [1] | Potency [2] | Potency [3] | Potency [4] | Potency [5] | Potency [6] | Potency [7] | Potency [8]

CCCCCCCCCOC(C)=O
inactive: Potency [1] | Potency [2] | Potency [3] | Potency [4] | Potency [5] | Potency [6] | Potency [7] | Potency [8] | outcome [9] | outcome [10]

CC1=C(C=O)C(C)(C)CCC1
inactive: Potency [1] | Potency [2] | Potency [3] | Potency [4] | Potency [5] | Potency [6] | Potency [7] | outcome [9]

Nc1c(I)cc(I)c(C(=O)N(CCC(=O)O)c2ccccc2)c1I
inactive: Potency [1] | Potency [2] | Potency [3] | Potency [4] | Potency [5] | Potency [6] | Potency [7] | Potency [8] | outcome [9] | outcome [10]

CC(=O)Oc1ccc2c(c1)CC[C@@H]1[C@@H]2CC[C@]2(C)[C@@H](O)CC[C@@H]12
inactive: Potency [1] | Potency [2] | Potency [3] | Potency [4] | Potency [6] | Potency [7] | Potency [8] | outcome [9] | outcome [10]
active: Potency [5] 29.8 µM

CCCCCCCCCCCC(=O)[O][Sn]([CH2]CCC)([CH2]CCC)[O]C(=O)CCCCCCCCCCC
inactive: Potency [1] | Potency [2]

[O]=[Bi]
inactive: activity change, negative = cytotoxicity [1] 2.23% [at 5.95 µM] | activation [2] 2.74% [at 5.95 µM] | viability change, negative = cytotoxic [3] -12.9% [at 6.26 µM] | ratio activity, negative = inhibition [4] 3.78% [at 6.26 µM] | activity change, negative = inhibition [5] 6.5% [at 5.95 µM] | viability change, negative = cytotoxic [6] 7.08% [at 5.95 µM] | activation [7] 0.937% [at 5.95 µM] | activity change, negative = cytotoxicity [8] 2.95% [at 5.95 µM] | activity change, negative = inhibition [10] 5.58% [at 6.95 µM]

CO[C@H]1O[C@H](CO)[C@@H](O)[C@H](O)[C@H]1O
inactive: Potency [1] | Potency [2] | Potency [3] | Potency [4] | Potency [5] | Potency [6] | Potency [7] | Potency [8] | outcome [9] | outcome [10]

C[Si](NC1CCCCC1)(NC1CCCCC1)NC1CCCCC1
inactive: Potency [1] | Potency [2] | Potency [3] | Potency [4] | Potency [5] | Potency [6] | Potency [7] | outcome [9] | outcome [10]

CCCCCCCCSCCO
inactive: Potency [1] | Potency [2] | Potency [3] | Potency [4] | Potency [5] | Potency [6] | Potency [7] | Potency [8]

CC#N
inactive: Potency [1] | Potency [2] | Potency [3] | Potency [4] | Potency [5] | Potency [6] | Potency [7] | Potency [8]

COC(=O)CC(=O)C(C)(C)C
inactive: Potency [1] | Potency [2] | Potency [3] | Potency [4] | Potency [5] | Potency [6] | Potency [7] | outcome [9] | outcome [10]

CCOC(=O)/C=C/C(=O)O
inactive: Potency [1] | Potency [2] | Potency [3] | Potency [4] | outcome [9] | outcome [10]

CN1CCCN=C1/C=C/c1cccs1
inactive: Potency [1] | Potency [2] | Potency [3] | Potency [6] | Potency [8] | outcome [10]

O=C(/C=C/c1ccccc1)OCCCc1ccccc1
inactive: Potency [1] | Potency [2] | Potency [3] | Potency [4] | outcome [9] | outcome [10]

Fc1c(F)c(F)c(Br)c(F)c1F
inactive: Potency [1] | Potency [2] | Potency [3] | Potency [6] | Potency [8] | outcome [9]

CCCCCCOC(=O)CCCCCCCC(=O)OCCCCCC
inactive: Potency [1] | Potency [2] | Potency [3] | Potency [4] | outcome [9] | outcome [10]

CC1=CC(O)CC(C)(C)C1 (stereo unspecified)
inactive: Potency [1] | Potency [2] | Potency [3] | Potency [8] | outcome [9] | outcome [10]

COCc1c(C(C)C)nc(C(C)C)c(/C=C/[C@@H](O)C[C@@H](O)CC(=O)O)c1-c1ccc(F)cc1
inactive: Potency [1] | Potency [2] | Potency [4] | Potency [6] | outcome [9]

O=C1OCCN1/N=C/c1ccc([N+](=O)[O-])o1
inactive: Potency [1] | Potency [2] | Potency [4] | Potency [6] | Potency [8] | outcome [9]

CC(C)=CC=O
inactive: Potency [1] | Potency [2] | Potency [3] | Potency [4] | Potency [6] | outcome [10]

C[Si]1(C)O[Si](C)(C)O[Si](C)(C)O1
inactive: Potency [1] | Potency [2] | Potency [3] | Potency [6] | Potency [8] | outcome [9] | outcome [10]

c1cc[c]([Bi]([c]2ccccc2)[c]2ccccc2)cc1
inactive: Potency [1] | Potency [2] | Potency [3] | Potency [6] | Potency [8]

Reference: PubChem BioAssay (Tox21)
